From PubChem BioAssay (NCI)
The panel holds about 83,000 compounds, 20% with a hit somewhere; the sample as a whole holds those more often.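 Negative percent growth values reflect cell death: -40 means 40% of the cells present at the start died, and -100 means all died.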 Active and inactive are the calls of the source. Rule for the calls: active = growth percent below 10; inactive = the rest.

Key:
Test in all cases: NCI-60 one-dose screen, 48 h (100 = growth as untreated, 0 = no growth, -100 = all killed)
Settings in all cases: 10 µM unless noted
[1] = tested on: SK-MEL-2 melanoma
[2] = tested on: EKVX NSCLC
[3] = tested on: SN12C renal
[4] = tested on: UO-31 renal
[5] = tested on: TK-10 renal
[6] = tested on: ACHN renal
[7] = tested on: CAKI-1 renal
[8] = tested on: A498 renal
[9] = tested on: CCRF-CEM leukemia
[10] = tested on: MOLT-4 leukemia

Measured: growth

COc1cccc(N2CCN(C3=C(Cl)C(=O)c4ncccc4C3=O)CC2)c1
active: [6] -23.8% | [9] 10%
inactive: [1] 98.4% | [2] 102% | [3] 95.8% | [4] 38% | [5] 126% | [7] 57.8% | [8] 104% | [10] 18.2%

CN(C)S(=O)(=O)c1ccc(-c2nc(C(Cl)Cl)nc3cc(-c4ccccc4)nn23)cc1
inactive: [1] 112% | [2] 80% | [3] 81.1% | [4] 88.8% | [5] 101% | [6] 43.4% | [7] 73.1% | [8] 106% | [9] 77.3% | [10] 63.4%

C#CCOc1ccc(/C=N/Nc2nc(-c3ccc(OC)cc3)cs2)cc1
inactive: [1] 95.8% | [2] 62.8% | [3] 78.3% | [4] 66.8% | [5] 101% | [6] 84.2% | [7] 66.3% | [8] 63% | [9] 76.1% | [10] 73.7%

COc1cc(C(=O)c2cc(C(C)=O)c3c(C)cccn23)cc(OC)c1OC
inactive: [1] 98.9% | [2] 99% | [3] 80.9% | [4] 75.6% | [5] 108% | [6] 97.9% | [7] 84.5% | [9] 96.1% | [10] 92.5%
active: [8] -10.4%

COc1cc2oc(-c3cccc(NC(=O)[C@@H](N)C(C)C)c3)cc(=O)c2c(OC)c1OC
inactive: [1] 102% | [2] 98.4% | [3] 101% | [4] 76.3% | [5] 97.7% | [6] 100% | [7] 91.1% | [8] 95.7% | [9] 97.9% | [10] 99.9%

CCN(CC)S(=O)(=O)c1ccc(-c2nc(C(Cl)Cl)nc3cc(C)nn23)cc1
inactive: [1] 89.4% | [2] 25.8% | [3] 58.6% | [4] 46.4% | [5] 79.4% | [7] 29.6% | [8] 74.8% | [9] 48.9% | [10] 36.1%
active: [6] 8.7%

CC[C@]12C=CCN3CC[C@]4(C(=C(C(=O)OC)C1)Nc1cc5c(cc14)[C@@H]1[C@H](O5)[C@@H](O)[C@@]4(CC)CC(C(=O)OC)=C5Nc6cc(O)ccc6[C@@]56CCN1C46)C32 (stereo not given in full)
active: [4] 4.9% | [5] -9.16% | [6] -14.3% | [7] -7.67% | [8] -71.8% | [9] 6.81% | [10] 8.51%
inactive: [1] 16.1% | [2] 16.3% | [3] 13.8%

CC(C)(C)c1cc(NC(=O)Nc2ccc(-c3cn4c5c(sc4n3)CCc3cn(CCCN4CCCCC4)cc3-5)cc2)no1
active: [2] -80.5% | [3] -86.3% | [4] -70.3% | [5] -89.3% | [6] -99.7% | [7] -97.2% | [9] 3.37% | [10] -10.9%
inactive: [1] 108% | [8] 74.5%

COC(=O)[C@@H](Cc1c[nH]c2ccccc12)NC(=O)CCCCOc1cc(O)c2c(=O)cc(-c3ccccc3)oc2c1
inactive: [1] 90.5% | [2] 86.8% | [3] 95.2% | [4] 68.8% | [5] 132% | [6] 91.8% | [7] 71.9% | [8] 70% | [9] 83.1% | [10] 65.1%

OCC(Nc1ncnc2ccc(-c3cnc4cnccn34)cc12)c1ccccc1 (stereo not given)
inactive: [1] 45% | [2] 52.3% | [3] 80.7% | [4] 36.6% | [5] 40% | [6] 43.3% | [7] 41.7% | [8] 76.4% | [9] 80.5% | [10] 76.1%

O=C(CSc1nc2ccccc2c(=O)n1-c1ccccc1)Nc1ccc(S(=O)(=O)Nc2nccs2)cc1
inactive: [1] 89.9% | [2] 91.3% | [3] 63.8% | [4] 97.2% | [5] 112% | [6] 71.9% | [7] 59.1% | [8] 107% | [9] 34.8% | [10] 50.2%

CCc1cc2c(cc1Cl)nc1c(=O)[nH]c(=O)nc-1n2CCOCC(C)(C)C
inactive: [1] 96.6% | [2] 71.2% | [3] 79.8% | [4] 44.3% | [5] 160% | [6] 65.7% | [7] 70.8% | [8] 87.6% | [9] 89.6% | [10] 69.2%

CCc1cc(OC(=O)N2CCN(CCC(C)(COC(C)(C)C)COC(C)(C)C)CC2)ccc1Nc1cc(-c2ccc(-n3cccn3)cc2)[nH]n1
inactive: [1] 102% | [2] 66.1% | [3] 62.1% | [4] 81.3% | [5] 103% | [6] 81% | [7] 64.9% | [8] 81.2% | [9] 56.7% | [10] 52.9%

CN1CCN(CCNc2nc(-c3cccc(NS(=O)(=O)c4cccc5c(N(C)C)cccc45)c3)cs2)CC1
inactive: [1] 103% | [2] 50% | [3] 58.9% | [4] 56.8% | [5] 90.7% | [6] 72.5% | [7] 58.6% | [8] 67.5% | [9] 60.1% | [10] 44.6%

COc1ccc(-c2cc(-c3ccc(N4CCOCC4)cc3)n3c(n2)nc2ccccc23)cc1OC
inactive: [1] 97.8% | [2] 88.3% | [3] 78.6% | [4] 39.2% | [5] 98.8% | [6] 93.6% | [7] 50.6% | [8] 63% | [9] 63.7% | [10] 51.4%

C=C(C=O)[C@@H]1CC[C@]2(C(=O)O)CC[C@]3(C)C(CC[C@@H]4[C@@](C)(CCC#N)[C@H](C(=C)C=O)CC[C@]43C)[C@@H]12 (stereo not given in full)
inactive: [1] 61.1% | [2] 100% | [3] 66.4% | [4] 32.8% | [5] 128% | [6] 51.8% | [7] 17.8% | [8] 96.9%
active: [9] 2.89% | [10] 5.55%

COc1ccc(-c2c3c(cn2Cc2cccc(OC)c2)-c2oncc2CCC3)cc1
inactive: [1] 96.2% | [2] 97.6% | [3] 96.6% | [4] 81% | [5] 106% | [6] 102% | [7] 76.1% | [8] 96.8% | [9] 96.8% | [10] 98.6%

CN1CCN(c2ccc(Nc3nc(NCCCNS(=O)(=O)c4ccc(F)cc4)c4sccc4n3)cc2)CC1
inactive: [1] 107% | [2] 93.5% | [3] 82% | [4] 64.7% | [5] 140% | [6] 70.4% | [7] 67.6% | [8] 128% | [9] 31.1% | [10] 21.6%

Cc1ccc(-c2csc(N/N=C/c3cccs3)n2)cc1
inactive: [1] 111% | [2] 65.2% | [3] 100% | [4] 75.1% | [5] 151% | [6] 90.4% | [7] 87.4% | [8] 116% | [9] 91.9% | [10] 86.7%

COc1ccc(C2c3[nH]c4ccc(Cl)cc4c3CCN2c2oc(CO)nc2C#N)cc1 (stereo not given)
inactive: [1] 81.6% | [2] 59.4% | [3] 66.4% | [4] 54% | [5] 93.9% | [6] 45.3% | [7] 36.5% | [8] 68.7% | [9] 37.3% | [10] 29.3%

COc1ccc(OC)c(NC(=O)CCCCCCNC(=O)C(O)(O)C(F)(F)F)c1
inactive: [1] 10.6% | [2] 56% | [3] 58.9% | [4] 30.3% | [5] 12.9% | [6] 15.3% | [7] 25.2% | [8] 38.3% | [9] 23.5% | [10] 20%

O=C(CCCCCCNC(=O)C(O)(O)C(F)(F)F)Nc1ccc(Cl)cc1
active: [1] -13.7% | [4] 8.11% | [5] 3.6% | [6] 0.488% | [7] 3.96% | [8] 9%
inactive: [2] 39.2% | [3] 29.8% | [9] 22.4% | [10] 15.8%

CN(C)c1ccc(/C=N/Nc2nc(N/N=C/c3ccc(N(C)C)cc3)nc(N3CCCCC3)n2)cc1
inactive: [1] 111% | [2] 97% | [3] 50.4% | [4] 80.3% | [5] 118% | [6] 32.4% | [7] 89.9% | [8] 115% | [9] 25.8% | [10] 12.1%

NC(=O)c1c(NC(=O)c2ccc(C(F)(F)F)cc2)sc2c1CCC(=O)C2
inactive: [1] 51.3% | [2] 24.8% | [3] 12.4% | [5] 17% | [8] 89.4%
active: [4] -86.4% | [6] -47.1% | [7] -24.3% | [9] -4.99% | [10] 4.59%
